# Hits are enriched below; roughly 21% of the tested compounds scored in any of these assays.
# Cycloheximide cs: counter-screen for Shiga toxin inhibitors: cycloheximide protein synthesis inhibition; cell reporter, cycloheximide protein synthesis inhibition counterscreen; max response, %; hit rate 12% among 300,000; AID 2314; in the data active = max response mostly above about 13%, no sharp cut-off; inactive = mostly below about 14%; note: read at 38.3 µM for the half of the compounds with a filed dose
# Shiga toxin inh: inhibitors of Shiga toxin in Vero cells; Vero cells, Shiga toxin protein synthesis inhibition reporter; inhibition, % at 38.7 µM; hit rate 9.2% among 290,000; AID 2315; in the data active = inhibition mostly above about 28%, no sharp cut-off; inactive = mostly below about 43%
# HCMV antiviral: blocks human cytomegalovirus replication; HFF cells, HCMV-luciferase reporter, 72 h; active compounds read low; activity change, negative = inhibition, % at 57.5 µM; hit rate 4.5% among 410,000; AID 1259415; in the data active = activity change below about -60%; inconclusive = no clear call, values can overlap the other calls; inactive = above about -39%
#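 Inhibition of viral replication was scored as loss of reporter luminescence in HFFs infected with HCMV-luciferase (MOI 1 PFU/cell) for 72 h; compounds tested at 2 doses, normalized to buffer and Salinomycin controls.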
# HCV inh: HCV inhibition; Huh7.5.1 HCVcc-Cre infection, luciferase reporter, 44 h; Potency, µM (doses to about 41.8 µM), most hits filed as inhibitors; hit rate 3.4% among 340,000; AID 651820
#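 Antiviral activity was scored by luciferase reporter output from cells infected with HCVcc-Cre (~0.5 moi) in presence of compound, 44 h infection period, cells seeded 1,000/well 4 h prior.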
# Pf growth 48h: P. falciparum growth inhibition at 48 hours (one generation). Potency, µM (highest dose often 28.7 µM), usual class: inhibitors. P. falciparum luciferase growth in erythrocytes, 48 h. hit rate 5.9% among 310,000. AID 504832
#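 Firefly luciferase activity from engineered P. falciparum reports growth; inhibitors lower the luminescent signal. Cultures contained 2% hematocrit erythrocytes at 0.1% final parasitemia.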
# Pf growth 96h: P. falciparum growth inhibition at 96 hour, primary screen for plastid delayed-death inhibitors; P. falciparum luciferase reporter growth, 96 h; Potency, µM (highest dose often 28.7 µM), hits mostly inhibitors; hit rate 6.9% among 320,000
#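 Two parasite generations (96 h, 37 C, 5% CO2) of compound exposure in infected erythrocytes (0.05% parasitemia, 2% hematocrit). Luciferase-reporter P. falciparum; decreased luminescence indicates inhibited growth, aimed at apicoplast-acting delayed death.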
# Numbers stand for hits; n = inactive; u = inconclusive; x = no result given; [ ] = dose if it differs, or a comment. Unless noted, calls come from the whole dose curve; as a rule, active = well fitted inhibition curve with a large enough effect; inconclusive = small, poorly fitted or top-dose-only effect, or another doubt; inactive = no such curve, though single readings can be large or run the other way.
SMILES,Cycloheximide cs,Shiga toxin inh,HCMV antiviral,HCV inh,Pf growth 48h,Pf growth 96h
CCCn1c(/N=C/c2c[nH]c3ccccc23)nc2ccccc21,41.5,n,n,n,n,n
OC(CNCCC(c1ccccc1)c1ccccc1)COc1ccccc1 (centres undefined),n,n,u,13µM,u,u
COC1CCN(Cc2cn(Cc3ccccc3)nc2-c2cc3ccccc3o2)CC1,n,n,n,n,10.4µM,10.4µM
CCc1ccc(OCCCSc2nc(-c3ccc(C(C)(C)C)cc3)nc3cc(=O)[nH]n23)cc1,x,x,-84,x,x,x
Oc1ccc(-c2n[nH]c(C(F)(F)F)c2-c2ccccc2)c(O)c1,n,n,-82,5.6µM,n,n
C=CCn1c(C)cc(C2=NNC(=NC(C)(C)C)SC2)c1C,n,n,-85,u,n,n
Cn1c(=O)n(C)c2cc(NC(=O)COc3ccc(F)cc3)ccc21,n,n,n,n,n,n
CN1C(=O)C(=Cc2ccc(N3CCCCC3)o2)C(=O)N(C)C1=S,n,n,u,n,n,n
Cc1cccc(Cc2nnc(CCC(=O)N3CCCCC3c3nccs3)o2)c1 (centres undefined),n,n,u,n,n,n
CCC(=O)c1ccc(OCC(=O)O)cc1,n,n,n,n,n,u
CN1/C(=C\P(=O)(N(C)C)N(C)C)C(C)(C)c2ccccc21,n,n,-93,n,n,u
O=C1C=C(c2cc3ccccc3s2)CCC1,x,x,n,u,x,x
Cc1ccc(-c2onc(C)c2C)cc1S(=O)(=O)Nc1ccc(Cl)cn1,x,x,n,x,x,x
COc1ccc2cc(CN(CCc3ccccc3)Cc3nnnn3Cc3ccco3)c(=O)[nH]c2c1,n,n,u,n,6.6µM,n
CCOC(=O)c1scc(-c2ccc(C)cc2)c1S(=O)(=O)N1CCN(c2ccccc2)CC1,x,x,n,x,x,x
CN(Cc1cn(C)nc1-c1cccc(Cl)c1)C1CCOCC1,n,n,n,n,n,n
O=C(Nc1nc2ccccc2n1CCN1CCOCC1)c1ccc(Cl)cc1,12,50,n,n,13µM,u
COC(=O)CCCC1=CC2=C(c3ccccc3)C(=O)C(C)(OC(=O)C3CCCC3)C(=O)C2=CN1CC1CC1 (centres undefined),n,n,n,n,u,8.28µM
Cc1cc(Nc2cccc(Cl)c2)nc2ccc(NC(=O)c3cncc(Br)c3)cc12,x,x,-100,x,x,x
Cc1cc(OCC(=O)N2CCOCC2)cc2oc(=O)c3ccccc3c12,20.9,35.5,n,n,n,u
O=C1NC[C@H](CCCCN2CCN(CC3CCCCC3)C(=O)C2=O)N(Cc2ccccc2)C1=O,x,x,n,x,x,x
Clc1ccc(OCc2cn3ccccc3n2)c2ncccc12,37,90,n,n,n,n
O=C(CC1N=C2c3ccccc3N=C(SCc3cccc(Cl)c3)N2C1=O)NCCc1ccccc1 (centres undefined),x,x,n,x,x,x
Cc1c(Cl)cnc(NC(=O)CSc2nnc3ccccn23)c1Cl,22,84,n,n,n,x
Cc1cc(Nc2ccc(N(C)C)cc2)n2ncnc2n1,44,98,n,n,2.3µM,n
SMILES,Cycloheximide cs,Shiga toxin inh,HCMV antiviral,HCV inh,Pf growth 48h,Pf growth 96h
Cn1nnnc1Sc1ncnc2scc(-c3ccc[nH]3)c12,x,x,-98,x,10µM,u
CCCc1cc(=O)[nH]c(SCC(=O)Nc2ccc(OC)c(S(=O)(=O)N3CCCCC3)c2)n1,x,x,n,u,x,x
O=C(c1cccs1)N1C[C@H](O)[C@@H](n2cc(-c3ccc(F)cc3)nn2)C[C@@H]1c1ccccc1,x,x,n,x,x,x
Cn1cc(Cl)c(C(=O)NC2CCCCCC2)n1,14,23,n,n,n,x
CS(=O)(=O)Cc1ccc(C(=O)Nc2cccc(-c3nc4ccccc4[nH]3)c2)cc1,n,n,n,u,n,8.3µM
CCOCCCNC(=O)NC(C)c1c(-n2cccc2)sc2c1CCN(CC)C2 (centres undefined),x,x,n,x,x,x
COc1ccc(C(=O)NC2CCN(Cc3ccccc3)C2)cc1S(=O)(=O)N1CCOCC1 (centres undefined),x,x,n,n,n,u
COc1ccc(-n2c(C)cc(C(=O)Cn3c(NCCO)nc4ccccc43)c2C)cc1,n,n,n,n,n,10.4µM
COC(=O)c1cnc(Oc2ccc(NC(=O)NC(=O)c3c(OC)cccc3OC)cc2)cc1C(F)(F)F,n,n,-97.9,n,u,u
COc1cccc(CN(C)C(=O)c2cc(COc3ccc4ncccc4c3)on2)c1,n,n,-86.2,5.62µM,n,n

# Screening data deposited in PubChem by National Center for Advancing Translational Sciences (NCATS).
